# From ChEMBL document CHEMBL3433997, “St. Jude Leishmania screening dataset” (2016)
# What was measured:
# Format in all cases: functional
# [1] = molecular target: Solute carrier family 2, facilitated glucose transporter member 1 (Homo sapiens) (UniProt P11166); assay: ST_JUDE_LEISH: Cytotoxicity at 2uM final concentration against transgenic Leishmania Mexicana promastigotes LmGLUT1 that are glucose transport deficient and complemented with the human glucose transporter GLUT1. Activity is measured by DNA content using SYBR green in vitro
# [2] = molecular target: Hexose transporter 1 (Plasmodium falciparum) (UniProt O97467); assay: ST_JUDE_LEISH: Cytotoxicity at 2uM final concentration against transgenic Leishmania Mexicana promastigotes LmPfHT that are glucose transport deficient and complemented with the Plasmodium falciparum hexose transporter. Activity is measured by DNA content using SYBR green in vitro
# [3] = molecular target: Glucose transporter (Leishmania mexicana) (UniProt O61059); assay: ST_JUDE_LEISH: Cytotoxicity at 2uM final concentration against transgenic Leishmania Mexicana promastigotes LmGT2 that are glucose transport deficient and complemented with the L. Mexicana glucose transporter 2. Activity is measured by DNA content using SYBR green in vitro
# Solute carrier family 2, facilitated glucose transporter member 1 (Homo sapiens), sequence (P11166 whole entry): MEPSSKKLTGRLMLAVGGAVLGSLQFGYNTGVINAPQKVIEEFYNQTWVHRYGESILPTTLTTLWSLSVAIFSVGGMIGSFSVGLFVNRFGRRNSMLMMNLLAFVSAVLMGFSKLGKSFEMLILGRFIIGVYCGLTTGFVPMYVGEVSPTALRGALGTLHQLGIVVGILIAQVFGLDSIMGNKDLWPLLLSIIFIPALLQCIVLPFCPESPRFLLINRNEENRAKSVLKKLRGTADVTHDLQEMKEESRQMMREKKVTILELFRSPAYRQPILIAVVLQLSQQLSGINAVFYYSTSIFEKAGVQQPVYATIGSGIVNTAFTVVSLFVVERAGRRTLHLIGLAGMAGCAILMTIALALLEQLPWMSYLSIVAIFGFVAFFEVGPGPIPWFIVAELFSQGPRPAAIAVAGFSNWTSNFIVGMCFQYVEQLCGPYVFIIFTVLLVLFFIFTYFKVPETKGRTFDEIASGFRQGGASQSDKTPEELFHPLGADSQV
Compound,inhibition [1] [%],inhibition [2] [%],inhibition [3] [%]
COc1cc(NC(=O)/C=C/c2ccccc2Cl)cc(OCCN2CCC(O)(c3ccccc3)CC2)c1,6.07,3.45,4.61
COc1ccc2nccc([C@@H](O)CN3CCC(NC(=O)/C=C/c4ccc(F)c5ccccc45)CC3)c2c1,8.56,5.8,5.26
CCCCOc1ccc(C(=O)C(CCC(CNC(C)(C)C)C(=O)c2ccc(OCCCC)cc2)CNC(C)(C)C)cc1 (configuration not stated),43.9,12.2,31.8
FC(F)(F)c1cnc(Sc2nnc(-c3ccco3)o2)c(Cl)c1,17.1,12.9,11.8
O=C1OC(c2cc3ccccc3n2S(=O)(=O)c2ccccc2)(c2cc3ccccc3n2S(=O)(=O)c2ccccc2)c2ccccc21,1.65,1.8,2.01
CCCC1N=C(N)N=C(N)N1c1cccc([N+](=O)[O-])c1 (configuration not stated),1.33,-0.09,0.75
O=C(Nc1ccc2nc3n(c(=O)c2c1)CCCCC3)C(=O)N1CCN(c2ccc(F)cc2)CC1,7.33,9.84,7.95
O=C(NCCCc1ccccc1)c1csc(C2CCCN(C(=O)c3ccc(O)c(-c4ccccc4)c3)C2)n1 (configuration not stated),2.11,0.46,-4.23
CCO[C@H]1CN[C@H](C#Cc2cc3c(Nc4ccc(OCc5cccc(F)c5)c(Cl)c4)ncnc3s2)C1,0.74,3.65,3.03
S=C(Nc1ccc(Cl)cc1)Nc1ccc(Nc2ccccc2)cc1,6.97,5.37,5
Cc1ccc(CCNCC(O)c2cccc(C(F)(F)F)c2)cc1 (configuration not stated),0.25,1.08,1.78
O=C(Nc1ccc(-c2ccccc2)cc1)Nc1cccc(Cn2ncc(N3CCNCC3)c(Cl)c2=O)c1,-0.79,1.65,6.76
Nc1nc(N)c2c(CCc3ccc4ccccc4c3)cccc2n1,3.27,1.63,-1.66
C=C(C)Cn1cc(C2CCN(CCCCNC(=O)c3sc(-c4ccc(Cl)cc4Cl)nc3CO)CC2)c2ccccc21,-1.31,-1.73,0.05
